# IL1B secr inh: inflammasome signaling inhibition, IL-1 beta readout; THP-1 LPS/ATP IL-1B secretion, AlphaLISA, 16 h; hits give low values; activity change, % at 57.5 µM; 4.7% of 360,000 active; in the data active = activity change below about -50%; inconclusive = mostly about -30% to -49%; note: % is set by controls: 0 for no effect and ±100 for the full control effect
#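 THP-1 cells pretreated 1 hr with compounds (up to 57.5 uM final), then stimulated with LPS (250 ng/mL final) plus ATP (1.25 mM final); secreted IL-1B measured by AlphaLISA after 16 hr, decreased signal indicating inhibition.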
# Giardia killer: Giardia lamblia killing; Giardia lamblia trophozoite viability; activity change, % at 7.66 µM, hits read low; 0.15% of 340,000 active; in the data active = activity change below about -80%; inconclusive = between about -30% and that limit;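 note: parasites exposed to compound for two days anaerobically before the ATP read; % is set by controls: 0 for no effect and ±100 for the full control effect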
#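 Luminescent ATP signal served as the viability read-out, measured 15-30 min after adding ATP detection reagent to trophozoites that had been incubated with compounds for 48 hrs at 37 deg C anaerobically at 100 cells/well.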
# TGFb SMAD3 inh: TGF-b pathway inhibition | AID 588855 | 1.2% of 410,000 active | HepG2 CAGA-GFP TGF-b/SMAD3 reporter, GFP fluorescence, 18 h; TGF-beta stimulated, 500 pg/mL final | Potency, µM (doses to about 46.1 µM), without a hit: at the highest dose activity, negative = inhibition, usual class: inhibitors; note: potency is the fitted concentration of half-maximal effect; % is set by controls: 0 for no effect and ±100 for the full control effect; nearly all actives have a fitted effect of over 65% in size
#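 HEPG2 CAGA-GFP reporter cells (1000/well, DMEM with 1% FBS) received compounds, then recombinant TGF-beta at 500 pg/mL final for 18 hours at 37 degrees C. Per-cell GFP summed per well was normalised to unstimulated and stimulated DMSO controls before curve fitting.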
# HT1080 IDH1KD tx: HT-1080 IDH1 knockdown cell toxicity (counter line); Potency, µM (highest dose often 46.1 µM), inactives show at the highest dose activity, negative = toxicity, usual class: cytotoxic; HT-1080 IDH1 knockdown viability, ATP luminescence, 48 h; 2% of 360,000 active;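 note: potency is the fitted concentration of half-maximal effect; 0% = DMSO wells and -100% = cell-free medium wells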
#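 Viability of IDH1-knockdown HT-1080 fibrosarcoma cells was assessed by CellTiter-Glo after 48 h at 37 °C with titrated compound; concentration-effect curves were classified by fit quality and response size.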
# HT1080-NT tox: kills 2HG-producing HT-1080-NT fibrosarcoma cells. HT-1080-NT fibrosarcoma viability, CellTiter-Glo ATP luminescence, 48 h. Potency, µM (top dose mostly 46.1 µM), for the others: at the highest dose activity, negative = less viability, most hits filed as cytotoxic. 1.6% of 360,000 active. AID 686970;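 note: NT is the 2HG producing partner of a matched IDH1 knockdown line; potency is the fitted concentration of half-maximal effect; 0% = DMSO-treated cells and -100% = media-only wells without cells; nearly all actives have a fitted effect of over 55% in size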
#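 Read-out is CellTiter-Glo luminescence after 10 minutes at room temperature, following 48 hours' compound treatment of HT-1080-NT cells (750 cells/well, RPMI, 5% FBS, 37 degrees C).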
# HepG2 tox-1: kills HepG2 cells in TGF-b inhibitor counter-screen. 0.76% of 410,000 active. Potency, µM (series often up to 46.1 µM), without a hit: at the highest dose activity change, negative = cytotoxicity, most hits filed as cytotoxic. AID 588856. HepG2 CAGA-GFP viability, ATP luminescence, 18 h; note: potency is the fitted concentration of half-maximal effect
#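 CellTiter-Glo luminescence gave cytotoxicity after 18 hours at 37 degrees C. The cells were HepG2 CAGA-GFP in 1% FBS DMEM, stimulated with 500 pg/mL TGF-beta after compound addition. %Activity was normalised to no-cell wells (complete cell-killing) and DMSO (no toxicity), and curves were fitted and classified.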
# TGFb confirm: confirmation of TGF-b signaling inhibitors in HepG2 reporter cells; shares compounds with TGFb SMAD3 inh; HepG2 CAGA-GFP TGF-b reporter, GFP fluorescence, 18 h; cells stimulated with TGF-beta, 500 pg/mL; Potency, µM (top dose mostly 46.1 µM), for the others: top-dose activity, negative = inhibition, usual class: inhibitors; 63% of 1,600 active; AID 720534; note: potency is the fitted concentration of half-maximal effect; % is set by controls: 0 for no effect and ±100 for the full control effect; nearly all actives have a fitted effect of over 65% in size
# HepG2 tox-2: toxic to HepG2 cells in TGF-b counterscreen. shares compounds with TGFb SMAD3 inh. HepG2 CAGA-GFP viability, ATP luminescence, 18 h; cells stimulated with TGF-beta, 500 pg/mL. Potency, µM (top dose mostly 46.1 µM), for the others: at the highest dose activity, negative = cytotoxicity, actives largely listed as inhibitors. 27% of 1,600 active. AID 720535; note: potency is the fitted concentration of half-maximal effect; % is set by controls: 0 for no effect and ±100 for the full control effect; nearly all actives have a fitted effect of over 70% in size
# CCL64 TGFb inh: TGF-b inhibition, CCL64 orthogonal assay; shares compounds with TGFb SMAD3 inh; CCL64 CAGA-GFP reporter, TGF-b stimulated, GFP fluorescence, 18 h; Potency, µM (doses to about 46.1 µM), for the others: at the highest dose activity, negative = inhibition, usual class: inhibitors; 41% of 1,600 active; note: potency is the fitted concentration of half-maximal effect; nearly all actives have a fitted effect of over 65% in size
# TGFb COP inh: TGF-b inhibition validated with COP promoter; shares compounds with TGFb SMAD3 inh; HepG2 COP-GFP TGF-b reporter, GFP fluorescence, 18 h; cells stimulated by added recombinant TGF-beta; Potency, µM (series often up to 46.1 µM), inactives show at the top dose activity, negative = inhibition, most hits filed as inhibitors; 3% of 1,600 active; AID 720537; note: potency is the fitted concentration of half-maximal effect; nearly all actives have a fitted effect of over 70% in size
# * hit, by the source's call; i = inactive; u = inconclusive; x = not tested or not shown; ! = a repeat was not active. An excerpt weighted towards active compounds, which were near 6.5% of everything screened. Unless noted, calls come from the whole dose curve; as a rule, active = well fitted curve in the direction sought with a large enough effect; inconclusive = small, poorly fitted or top-dose-only effect, or another doubt; inactive = no such curve, though single readings can be large; an effect the other way counts as inactive or inconclusive.
SMILES,IL1B secr inh,Giardia killer,TGFb SMAD3 inh,HT1080 IDH1KD tx,HT1080-NT tox,HepG2 tox-1,TGFb confirm,HepG2 tox-2,CCL64 TGFb inh,TGFb COP inh
CC(=O)Nc1ccc(SC[C@H](Cc2ccccc2)N2CC[C@@H](C(C)(C)C)CCC2=O)cc1,-59*,-23,10µM*,16µM*,u,-10%,26µM*,u,u,60%
Cc1cc(C)cc(C(=O)N2CC(=O)Nc3ccccc32)c1,21,10,10µM*,0.52µM*,1.2µM*,-11%,7.3µM*,7%,8.2µM*,-3%
Cc1ccc(S(=O)(=O)N2CCOCC2)cc1C(=O)Nc1nc(-c2ccccn2)cs1,0,33,u,-27%,-12%,-5%,9.2µM*,u,u,9%
Cc1nc(N=C(N)N)nc2ccccc12,-101*,9,13µM*,u,-4%,-1%,16µM*,u,-1%,21%
O=C(Oc1c(Cl)cc(Cl)c2cccnc12)c1cccs1,48,8,3.5µM*,21µM*,21µM*,-3%,21µM*,u,u,5%
COc1ccc(C(=O)/C(C#N)=N/Nc2cccc([N+](=O)[O-])c2)cc1,-13,2,10µM*,23µM*,u,-19%,5.2µM*,u,8.2µM*,46%
Cc1ccc(SC[C@H](C)CN2CC[C@H](C(C)(C)C)CCC2=O)cc1,21,-8,10µM*,-14%,-2%,11µM*!,u,u,21µM*,27%
O=C(O)c1cc2c([nH]c1=O)CCCC2,-6,5,2%,-5%,-4%,2%,x,x,x,x
COc1ccc(C(=O)N/N=C/c2ccc(OC)c(COc3c(F)c(F)cc(F)c3F)c2)cc1,54,-12,0%,-23%,-9%,-35%,x,x,x,x
CCN(CC)S(=O)(=O)c1cccc(NC(=O)CCSc2ccc(Cl)cc2)c1,2,9,10µM*,-25%,-26%,7%,21µM*,u,26µM*,26%
CN(C)C(=O)c1cccc(-c2cnc3c(NC=O)cc(-c4cc(F)c(F)c(F)c4)cn23)c1,-2,x,-24%,6%,-1%,-8%,x,x,x,x
CCOC(=O)c1c(C)[nH]c(C(=O)OCC(=O)NCCc2ccc(OCC)c(OCC)c2)c1C,-6,3,u,u,-12%,-3%,u,u,-7%,25%
Cc1ccc(C2(c3ccccc3)NC(=O)N(CC(=O)NCc3ccccc3)C2=O)cc1C (stereo unspecified),u,-8,11µM*,-17%,-20%,-28%,7.3µM*,u,u,42%
COc1ccc(/C=N\NC(=O)c2ccccc2[N+](=O)[O-])cc1COc1c(F)c(F)c(F)c(F)c1F,i,5,8.9µM*,2%,4%,-4%,2.6µM*,u,u,33%
N#Cc1c(NC(=O)c2ccc(Br)o2)n(-c2ccccc2)c2nc3ccccc3nc12,42,10,-4%,-2%,3%,-15%,x,x,x,x
CC(C)CCn1cnc2c1c(=O)n(C)c(=O)n2C,0,-4,22%,3%,0%,-5%,x,x,x,x
Cc1cc(C)c(S(=O)(=O)Nc2ccc(-c3ccc(N4CCCCCC4)nn3)cc2)cc1C,x,x,1%,x,x,3%,x,x,x,x
COCC(=O)N1CCC(Oc2ccc(C(=O)N3CCCCCCC3)cc2)CC1,15,-4,17%,7%,4%,30%,x,x,x,x
COc1ccc(C(=O)NCC(c2ccco2)N2CCc3ccccc3C2)cc1 (stereo unspecified),-15,2,6%,3%,1%,2%,x,x,x,x
CC12CC(O)C3c4ccc(O)cc4CCC3C1CCC2=O (stereo unspecified),44,-4,-5%,0%,-2%,9%,x,x,x,x
Nc1nc(Nc2ccccc2)sc1C(=O)c1ccccc1,x,-1,5.6µM*,u,u,-36%,3.7µM*,3.7µM*,21µM*,21%
COc1ccc(C(=O)Nc2nc(CC(=O)NCCc3cccc(OC)c3)cs2)cc1,u,-7,-28%,-9%,-1%,-29%,x,x,x,x
COc1ccc(CCNC(=O)c2ccc(-c3ccc([N+](=O)[O-])cc3Cl)o2)cc1OC,u,u,10µM*,-29%,-22%,-24%,21µM*,u,9.2µM*,32%
CCN(CC)CCCN(Cc1cc2cc3c(cc2[nH]c1=O)OCO3)C(=S)NC,-2,-1,1%,10%,22%,9%,x,x,x,x
O=C(c1ccc([N+](=O)[O-])s1)N1CCc2ccccc2C1,u,u,u,-21%,-26%,-53%,23µM*,u,u,4%
COc1ccc(OC)c(NC(=O)c2nc(S(=O)(=O)Cc3ccccc3)ncc2Cl)c1,-102*,-7,3.5µM*,3.7µM*,4.6µM*,7.9µM*,4.6µM*,6.5µM*,3.7µM*,10µM*
O=C(Nc1nnc(/N=C/c2ccco2)s1)c1ccc(F)cc1,39,u,3%,-7%,-20%,-50%,x,x,x,x
O=C(N/N=C/c1cn(Cc2ccccc2)c2ccccc12)c1ccncc1,18,-3,u,-18%,-9%,0%,1.2µM*,2.3µM*,4%,-22%
